Key:
Assay in all cases: log2 ratio of Biotin-Ahx-Ub-VS probe labelling (fragment/DMSO); higher = less target engagement (more negative = stronger competition), active = hit call of the paper (q ≤ 0.05, log2 ratio ≤ -1)
Details in all cases: compound concentration: 200 uM; treatment time: 3 h
USP42 = molecular target: T1, USP42 (UniProt Q9H9J4)
T1 sequence (whole entry): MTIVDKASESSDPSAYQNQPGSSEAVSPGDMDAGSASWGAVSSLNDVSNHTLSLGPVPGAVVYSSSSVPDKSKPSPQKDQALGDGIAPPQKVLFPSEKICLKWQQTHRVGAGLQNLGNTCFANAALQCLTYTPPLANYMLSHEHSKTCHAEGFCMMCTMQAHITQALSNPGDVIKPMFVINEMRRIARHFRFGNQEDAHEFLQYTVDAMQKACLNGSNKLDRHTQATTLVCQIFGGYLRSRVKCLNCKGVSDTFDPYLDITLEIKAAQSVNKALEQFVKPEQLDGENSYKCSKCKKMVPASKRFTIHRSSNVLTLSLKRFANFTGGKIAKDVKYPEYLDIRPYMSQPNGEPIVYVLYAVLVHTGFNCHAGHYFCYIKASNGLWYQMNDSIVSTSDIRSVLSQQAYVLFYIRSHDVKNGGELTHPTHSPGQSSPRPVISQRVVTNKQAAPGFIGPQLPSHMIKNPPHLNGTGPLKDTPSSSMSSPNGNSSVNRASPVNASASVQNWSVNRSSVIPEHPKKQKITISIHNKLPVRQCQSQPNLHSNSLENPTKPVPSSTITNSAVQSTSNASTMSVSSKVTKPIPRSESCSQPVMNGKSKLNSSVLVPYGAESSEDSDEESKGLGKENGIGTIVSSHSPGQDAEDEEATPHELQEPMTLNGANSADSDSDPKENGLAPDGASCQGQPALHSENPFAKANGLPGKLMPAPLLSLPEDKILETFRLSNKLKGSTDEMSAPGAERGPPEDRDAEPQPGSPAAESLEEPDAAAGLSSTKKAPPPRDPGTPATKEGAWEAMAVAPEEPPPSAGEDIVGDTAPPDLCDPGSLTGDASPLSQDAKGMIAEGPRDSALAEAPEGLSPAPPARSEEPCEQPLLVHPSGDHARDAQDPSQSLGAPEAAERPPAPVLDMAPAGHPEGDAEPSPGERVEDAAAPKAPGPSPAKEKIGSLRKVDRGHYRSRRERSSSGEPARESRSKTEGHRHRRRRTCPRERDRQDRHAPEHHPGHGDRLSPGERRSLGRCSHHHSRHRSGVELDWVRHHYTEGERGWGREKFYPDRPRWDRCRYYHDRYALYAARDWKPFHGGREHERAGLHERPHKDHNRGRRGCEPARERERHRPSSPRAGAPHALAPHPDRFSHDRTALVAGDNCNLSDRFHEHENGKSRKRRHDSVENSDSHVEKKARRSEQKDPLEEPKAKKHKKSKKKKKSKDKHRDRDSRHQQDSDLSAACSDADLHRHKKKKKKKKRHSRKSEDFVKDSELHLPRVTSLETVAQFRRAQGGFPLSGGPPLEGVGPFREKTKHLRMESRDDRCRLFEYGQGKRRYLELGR
Procedure, shortened: (§1)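 Using Biotin-Ahx-Ub-VS at 0.5 µM final for 1 h, DUBs were labelled in HEK293T lysate (495 µg per sample) that had first been treated in triplicate with fragment at 200 µM or vehicle for 3 h. NeutrAvidin enrichment, LysC and trypsin digestion and diaPASEF LC-MS/MS followed. Spectronaut label-free quantities were global-median-normalised. Values are average log2 fragment/vehicle ratios by unpaired t-test, using proteins with ≥2 unique peptides.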

USP46 = USP46 (UniProt P62068)
Sequence of USP46 (P62068 whole entry): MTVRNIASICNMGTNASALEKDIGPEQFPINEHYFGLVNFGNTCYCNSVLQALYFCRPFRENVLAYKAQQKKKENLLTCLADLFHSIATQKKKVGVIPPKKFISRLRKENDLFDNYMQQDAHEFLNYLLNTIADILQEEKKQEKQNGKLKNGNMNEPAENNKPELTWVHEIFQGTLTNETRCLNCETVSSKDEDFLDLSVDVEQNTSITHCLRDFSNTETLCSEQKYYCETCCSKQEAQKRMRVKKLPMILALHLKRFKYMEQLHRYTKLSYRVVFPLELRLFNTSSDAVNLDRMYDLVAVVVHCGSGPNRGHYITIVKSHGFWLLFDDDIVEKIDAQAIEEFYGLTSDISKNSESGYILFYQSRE
Procedure, shortened: as §1

USP47 = molecular target: T2, USP47 (UniProt Q96K76)
T2 sequence (whole entry): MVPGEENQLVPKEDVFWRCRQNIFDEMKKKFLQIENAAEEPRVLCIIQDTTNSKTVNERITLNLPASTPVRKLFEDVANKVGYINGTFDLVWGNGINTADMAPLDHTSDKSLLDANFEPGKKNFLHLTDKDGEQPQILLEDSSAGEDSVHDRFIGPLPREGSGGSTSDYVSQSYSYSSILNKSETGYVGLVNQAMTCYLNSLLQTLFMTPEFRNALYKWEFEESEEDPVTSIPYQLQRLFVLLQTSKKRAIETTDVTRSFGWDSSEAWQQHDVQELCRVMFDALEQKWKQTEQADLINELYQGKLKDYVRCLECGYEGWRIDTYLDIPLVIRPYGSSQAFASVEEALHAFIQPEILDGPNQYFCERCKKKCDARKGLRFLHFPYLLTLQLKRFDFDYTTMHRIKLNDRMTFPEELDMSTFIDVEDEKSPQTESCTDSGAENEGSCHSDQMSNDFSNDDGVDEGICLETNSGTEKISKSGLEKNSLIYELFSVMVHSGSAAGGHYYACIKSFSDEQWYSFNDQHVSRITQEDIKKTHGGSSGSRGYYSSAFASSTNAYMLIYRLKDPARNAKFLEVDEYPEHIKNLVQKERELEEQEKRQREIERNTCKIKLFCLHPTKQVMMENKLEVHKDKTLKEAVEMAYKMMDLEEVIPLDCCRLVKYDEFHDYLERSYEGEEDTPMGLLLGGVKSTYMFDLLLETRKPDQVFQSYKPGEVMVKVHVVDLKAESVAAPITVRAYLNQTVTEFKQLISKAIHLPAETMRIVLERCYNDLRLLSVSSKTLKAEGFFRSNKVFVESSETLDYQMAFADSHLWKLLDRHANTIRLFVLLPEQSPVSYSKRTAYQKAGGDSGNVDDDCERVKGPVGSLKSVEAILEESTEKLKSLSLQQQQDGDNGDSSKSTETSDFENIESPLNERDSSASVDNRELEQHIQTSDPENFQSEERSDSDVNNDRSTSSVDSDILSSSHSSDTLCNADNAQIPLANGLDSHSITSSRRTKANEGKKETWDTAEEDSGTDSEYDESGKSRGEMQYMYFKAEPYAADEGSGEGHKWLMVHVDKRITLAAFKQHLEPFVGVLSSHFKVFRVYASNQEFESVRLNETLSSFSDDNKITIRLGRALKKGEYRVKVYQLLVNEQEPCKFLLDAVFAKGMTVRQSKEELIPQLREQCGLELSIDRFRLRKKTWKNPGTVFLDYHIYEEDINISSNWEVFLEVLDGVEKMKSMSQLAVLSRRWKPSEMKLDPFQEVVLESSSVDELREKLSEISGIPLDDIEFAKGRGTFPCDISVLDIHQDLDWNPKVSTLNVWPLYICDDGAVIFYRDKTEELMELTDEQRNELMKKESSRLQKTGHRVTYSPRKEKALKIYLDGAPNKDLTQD
Procedure, shortened: as §1

USP48 = molecular target: T3, USP48 (UniProt Q86UV5)
T3 sequence (whole entry): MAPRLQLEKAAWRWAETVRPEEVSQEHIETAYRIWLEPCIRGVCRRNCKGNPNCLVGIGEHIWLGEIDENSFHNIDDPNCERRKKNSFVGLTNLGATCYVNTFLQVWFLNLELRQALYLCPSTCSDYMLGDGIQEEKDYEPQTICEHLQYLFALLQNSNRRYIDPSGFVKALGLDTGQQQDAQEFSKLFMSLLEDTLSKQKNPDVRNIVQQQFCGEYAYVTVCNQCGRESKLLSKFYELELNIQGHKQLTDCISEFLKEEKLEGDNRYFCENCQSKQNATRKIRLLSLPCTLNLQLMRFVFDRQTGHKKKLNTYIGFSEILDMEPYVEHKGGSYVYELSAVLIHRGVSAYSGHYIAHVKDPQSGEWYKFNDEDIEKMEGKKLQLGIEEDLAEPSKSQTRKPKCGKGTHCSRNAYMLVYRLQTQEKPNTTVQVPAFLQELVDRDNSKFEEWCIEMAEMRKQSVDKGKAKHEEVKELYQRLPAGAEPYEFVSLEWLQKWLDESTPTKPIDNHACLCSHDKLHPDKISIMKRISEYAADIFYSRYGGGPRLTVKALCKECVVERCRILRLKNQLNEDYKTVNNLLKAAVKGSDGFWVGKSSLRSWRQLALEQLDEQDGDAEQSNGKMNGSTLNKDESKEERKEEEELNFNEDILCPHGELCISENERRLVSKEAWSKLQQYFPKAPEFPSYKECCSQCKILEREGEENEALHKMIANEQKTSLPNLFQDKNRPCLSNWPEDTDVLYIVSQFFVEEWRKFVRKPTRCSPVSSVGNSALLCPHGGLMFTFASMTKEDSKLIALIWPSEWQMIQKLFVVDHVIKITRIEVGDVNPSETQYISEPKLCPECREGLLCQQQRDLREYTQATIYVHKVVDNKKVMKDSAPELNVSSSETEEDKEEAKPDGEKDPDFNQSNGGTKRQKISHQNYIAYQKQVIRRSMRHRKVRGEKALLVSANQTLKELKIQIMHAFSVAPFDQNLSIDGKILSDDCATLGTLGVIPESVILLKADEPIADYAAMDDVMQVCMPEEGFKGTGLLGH
Procedure, shortened: as §1

USP5 = molecular target: T4, USP5 (UniProt P45974)
T4 sequence (whole entry): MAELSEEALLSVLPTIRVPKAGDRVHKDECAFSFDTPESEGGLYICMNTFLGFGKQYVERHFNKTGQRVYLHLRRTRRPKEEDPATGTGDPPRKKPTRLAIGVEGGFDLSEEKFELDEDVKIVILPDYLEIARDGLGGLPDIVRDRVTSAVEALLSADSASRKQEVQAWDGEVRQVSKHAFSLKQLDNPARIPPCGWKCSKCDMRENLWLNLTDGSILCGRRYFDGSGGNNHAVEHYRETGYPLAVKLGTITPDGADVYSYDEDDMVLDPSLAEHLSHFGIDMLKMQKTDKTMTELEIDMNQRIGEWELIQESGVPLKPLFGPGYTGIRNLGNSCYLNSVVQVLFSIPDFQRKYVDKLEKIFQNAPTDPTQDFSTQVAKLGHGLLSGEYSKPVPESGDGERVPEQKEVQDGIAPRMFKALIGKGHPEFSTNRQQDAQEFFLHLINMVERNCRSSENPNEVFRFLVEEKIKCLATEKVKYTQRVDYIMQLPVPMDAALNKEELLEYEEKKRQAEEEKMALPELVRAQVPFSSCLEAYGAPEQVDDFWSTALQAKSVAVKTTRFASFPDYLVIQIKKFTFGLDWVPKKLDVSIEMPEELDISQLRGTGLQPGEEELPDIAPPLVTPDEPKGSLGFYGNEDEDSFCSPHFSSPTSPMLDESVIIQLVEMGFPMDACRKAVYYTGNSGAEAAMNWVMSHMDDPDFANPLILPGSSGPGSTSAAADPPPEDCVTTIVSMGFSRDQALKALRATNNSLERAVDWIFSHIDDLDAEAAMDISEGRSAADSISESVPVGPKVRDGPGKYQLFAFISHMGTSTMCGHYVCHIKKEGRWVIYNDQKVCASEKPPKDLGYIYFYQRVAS
Procedure, shortened: as §1

USP54 = USP54 (UniProt Q70EL1)
Sequence of USP54 (Q70EL1 whole entry): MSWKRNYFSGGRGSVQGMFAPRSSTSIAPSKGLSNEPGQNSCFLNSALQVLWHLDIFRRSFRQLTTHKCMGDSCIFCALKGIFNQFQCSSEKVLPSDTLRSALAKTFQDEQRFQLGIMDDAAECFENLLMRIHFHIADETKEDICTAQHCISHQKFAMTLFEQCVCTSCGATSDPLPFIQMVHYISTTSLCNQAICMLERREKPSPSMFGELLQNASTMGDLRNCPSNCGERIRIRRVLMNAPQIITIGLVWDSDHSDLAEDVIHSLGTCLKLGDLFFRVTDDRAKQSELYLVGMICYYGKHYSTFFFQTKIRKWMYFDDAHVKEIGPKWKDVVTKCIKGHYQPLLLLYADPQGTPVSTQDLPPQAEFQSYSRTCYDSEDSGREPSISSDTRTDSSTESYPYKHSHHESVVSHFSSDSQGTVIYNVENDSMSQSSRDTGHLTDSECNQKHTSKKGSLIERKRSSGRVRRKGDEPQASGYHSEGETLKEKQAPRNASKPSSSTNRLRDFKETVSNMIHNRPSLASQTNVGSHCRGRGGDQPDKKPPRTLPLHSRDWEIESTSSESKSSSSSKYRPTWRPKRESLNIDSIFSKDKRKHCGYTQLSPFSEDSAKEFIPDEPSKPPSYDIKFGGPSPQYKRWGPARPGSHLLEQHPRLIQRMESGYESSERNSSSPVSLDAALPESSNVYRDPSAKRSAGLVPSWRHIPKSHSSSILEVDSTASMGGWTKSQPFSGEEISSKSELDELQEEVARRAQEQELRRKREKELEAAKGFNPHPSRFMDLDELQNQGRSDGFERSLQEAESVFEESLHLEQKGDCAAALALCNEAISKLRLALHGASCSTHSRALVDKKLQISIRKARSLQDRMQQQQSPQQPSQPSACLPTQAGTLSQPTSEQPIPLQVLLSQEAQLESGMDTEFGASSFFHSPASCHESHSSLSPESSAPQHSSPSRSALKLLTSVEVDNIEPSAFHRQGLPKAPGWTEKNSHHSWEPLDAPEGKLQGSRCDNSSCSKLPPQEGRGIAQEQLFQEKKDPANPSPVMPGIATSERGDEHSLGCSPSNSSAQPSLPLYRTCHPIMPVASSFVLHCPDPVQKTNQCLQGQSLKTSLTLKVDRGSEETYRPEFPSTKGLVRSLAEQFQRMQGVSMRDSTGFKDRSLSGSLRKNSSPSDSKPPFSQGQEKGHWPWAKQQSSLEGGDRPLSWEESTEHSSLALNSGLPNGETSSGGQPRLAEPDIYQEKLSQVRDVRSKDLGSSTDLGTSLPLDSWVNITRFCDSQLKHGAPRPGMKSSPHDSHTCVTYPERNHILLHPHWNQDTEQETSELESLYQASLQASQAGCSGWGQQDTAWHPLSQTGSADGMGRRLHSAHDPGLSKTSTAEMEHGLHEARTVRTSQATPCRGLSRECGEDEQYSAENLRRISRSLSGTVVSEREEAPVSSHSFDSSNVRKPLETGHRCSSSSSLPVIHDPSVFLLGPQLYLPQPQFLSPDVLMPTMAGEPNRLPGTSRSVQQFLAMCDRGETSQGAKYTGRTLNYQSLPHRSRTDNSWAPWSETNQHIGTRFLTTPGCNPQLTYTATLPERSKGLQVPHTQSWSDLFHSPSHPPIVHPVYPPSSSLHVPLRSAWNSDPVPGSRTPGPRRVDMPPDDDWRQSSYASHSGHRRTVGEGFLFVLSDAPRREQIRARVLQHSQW
Procedure, shortened: as §1

USP7 = USP7 (UniProt Q93009)
Procedure, shortened: as §1

USP8 = molecular target: T5, USP8 (UniProt P40818)
T5 sequence (whole entry): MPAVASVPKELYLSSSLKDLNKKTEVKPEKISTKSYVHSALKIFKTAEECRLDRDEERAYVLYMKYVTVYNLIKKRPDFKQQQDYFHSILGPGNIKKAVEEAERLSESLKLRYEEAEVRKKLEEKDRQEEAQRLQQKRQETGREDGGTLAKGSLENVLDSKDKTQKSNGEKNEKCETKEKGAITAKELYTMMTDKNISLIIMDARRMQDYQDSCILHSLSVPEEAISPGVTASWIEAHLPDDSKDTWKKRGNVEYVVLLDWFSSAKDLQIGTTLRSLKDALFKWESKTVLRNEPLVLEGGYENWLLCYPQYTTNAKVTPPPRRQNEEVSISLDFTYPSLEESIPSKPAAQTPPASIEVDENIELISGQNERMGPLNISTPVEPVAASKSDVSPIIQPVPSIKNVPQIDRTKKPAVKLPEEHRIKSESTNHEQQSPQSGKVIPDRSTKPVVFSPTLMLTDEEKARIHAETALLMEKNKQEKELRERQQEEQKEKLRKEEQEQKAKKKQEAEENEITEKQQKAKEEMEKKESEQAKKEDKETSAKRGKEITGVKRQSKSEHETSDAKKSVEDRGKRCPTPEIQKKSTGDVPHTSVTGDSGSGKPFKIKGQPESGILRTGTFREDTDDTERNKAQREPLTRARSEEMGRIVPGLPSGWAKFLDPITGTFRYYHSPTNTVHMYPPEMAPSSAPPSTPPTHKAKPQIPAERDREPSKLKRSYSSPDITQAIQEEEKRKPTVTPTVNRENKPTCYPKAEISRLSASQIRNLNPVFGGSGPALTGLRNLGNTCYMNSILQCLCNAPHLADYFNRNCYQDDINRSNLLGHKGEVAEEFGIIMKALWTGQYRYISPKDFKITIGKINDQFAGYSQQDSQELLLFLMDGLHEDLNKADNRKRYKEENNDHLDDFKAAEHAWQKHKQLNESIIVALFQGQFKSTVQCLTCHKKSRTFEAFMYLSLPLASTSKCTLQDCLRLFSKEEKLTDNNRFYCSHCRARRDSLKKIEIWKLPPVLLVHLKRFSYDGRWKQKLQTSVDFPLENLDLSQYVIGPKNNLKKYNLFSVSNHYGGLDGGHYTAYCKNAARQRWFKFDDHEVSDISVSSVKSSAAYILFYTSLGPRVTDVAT
Procedure, shortened: as §1

USP9X = USP9X (UniProt Q93008)
Sequence of USP9X (Q93008 whole entry): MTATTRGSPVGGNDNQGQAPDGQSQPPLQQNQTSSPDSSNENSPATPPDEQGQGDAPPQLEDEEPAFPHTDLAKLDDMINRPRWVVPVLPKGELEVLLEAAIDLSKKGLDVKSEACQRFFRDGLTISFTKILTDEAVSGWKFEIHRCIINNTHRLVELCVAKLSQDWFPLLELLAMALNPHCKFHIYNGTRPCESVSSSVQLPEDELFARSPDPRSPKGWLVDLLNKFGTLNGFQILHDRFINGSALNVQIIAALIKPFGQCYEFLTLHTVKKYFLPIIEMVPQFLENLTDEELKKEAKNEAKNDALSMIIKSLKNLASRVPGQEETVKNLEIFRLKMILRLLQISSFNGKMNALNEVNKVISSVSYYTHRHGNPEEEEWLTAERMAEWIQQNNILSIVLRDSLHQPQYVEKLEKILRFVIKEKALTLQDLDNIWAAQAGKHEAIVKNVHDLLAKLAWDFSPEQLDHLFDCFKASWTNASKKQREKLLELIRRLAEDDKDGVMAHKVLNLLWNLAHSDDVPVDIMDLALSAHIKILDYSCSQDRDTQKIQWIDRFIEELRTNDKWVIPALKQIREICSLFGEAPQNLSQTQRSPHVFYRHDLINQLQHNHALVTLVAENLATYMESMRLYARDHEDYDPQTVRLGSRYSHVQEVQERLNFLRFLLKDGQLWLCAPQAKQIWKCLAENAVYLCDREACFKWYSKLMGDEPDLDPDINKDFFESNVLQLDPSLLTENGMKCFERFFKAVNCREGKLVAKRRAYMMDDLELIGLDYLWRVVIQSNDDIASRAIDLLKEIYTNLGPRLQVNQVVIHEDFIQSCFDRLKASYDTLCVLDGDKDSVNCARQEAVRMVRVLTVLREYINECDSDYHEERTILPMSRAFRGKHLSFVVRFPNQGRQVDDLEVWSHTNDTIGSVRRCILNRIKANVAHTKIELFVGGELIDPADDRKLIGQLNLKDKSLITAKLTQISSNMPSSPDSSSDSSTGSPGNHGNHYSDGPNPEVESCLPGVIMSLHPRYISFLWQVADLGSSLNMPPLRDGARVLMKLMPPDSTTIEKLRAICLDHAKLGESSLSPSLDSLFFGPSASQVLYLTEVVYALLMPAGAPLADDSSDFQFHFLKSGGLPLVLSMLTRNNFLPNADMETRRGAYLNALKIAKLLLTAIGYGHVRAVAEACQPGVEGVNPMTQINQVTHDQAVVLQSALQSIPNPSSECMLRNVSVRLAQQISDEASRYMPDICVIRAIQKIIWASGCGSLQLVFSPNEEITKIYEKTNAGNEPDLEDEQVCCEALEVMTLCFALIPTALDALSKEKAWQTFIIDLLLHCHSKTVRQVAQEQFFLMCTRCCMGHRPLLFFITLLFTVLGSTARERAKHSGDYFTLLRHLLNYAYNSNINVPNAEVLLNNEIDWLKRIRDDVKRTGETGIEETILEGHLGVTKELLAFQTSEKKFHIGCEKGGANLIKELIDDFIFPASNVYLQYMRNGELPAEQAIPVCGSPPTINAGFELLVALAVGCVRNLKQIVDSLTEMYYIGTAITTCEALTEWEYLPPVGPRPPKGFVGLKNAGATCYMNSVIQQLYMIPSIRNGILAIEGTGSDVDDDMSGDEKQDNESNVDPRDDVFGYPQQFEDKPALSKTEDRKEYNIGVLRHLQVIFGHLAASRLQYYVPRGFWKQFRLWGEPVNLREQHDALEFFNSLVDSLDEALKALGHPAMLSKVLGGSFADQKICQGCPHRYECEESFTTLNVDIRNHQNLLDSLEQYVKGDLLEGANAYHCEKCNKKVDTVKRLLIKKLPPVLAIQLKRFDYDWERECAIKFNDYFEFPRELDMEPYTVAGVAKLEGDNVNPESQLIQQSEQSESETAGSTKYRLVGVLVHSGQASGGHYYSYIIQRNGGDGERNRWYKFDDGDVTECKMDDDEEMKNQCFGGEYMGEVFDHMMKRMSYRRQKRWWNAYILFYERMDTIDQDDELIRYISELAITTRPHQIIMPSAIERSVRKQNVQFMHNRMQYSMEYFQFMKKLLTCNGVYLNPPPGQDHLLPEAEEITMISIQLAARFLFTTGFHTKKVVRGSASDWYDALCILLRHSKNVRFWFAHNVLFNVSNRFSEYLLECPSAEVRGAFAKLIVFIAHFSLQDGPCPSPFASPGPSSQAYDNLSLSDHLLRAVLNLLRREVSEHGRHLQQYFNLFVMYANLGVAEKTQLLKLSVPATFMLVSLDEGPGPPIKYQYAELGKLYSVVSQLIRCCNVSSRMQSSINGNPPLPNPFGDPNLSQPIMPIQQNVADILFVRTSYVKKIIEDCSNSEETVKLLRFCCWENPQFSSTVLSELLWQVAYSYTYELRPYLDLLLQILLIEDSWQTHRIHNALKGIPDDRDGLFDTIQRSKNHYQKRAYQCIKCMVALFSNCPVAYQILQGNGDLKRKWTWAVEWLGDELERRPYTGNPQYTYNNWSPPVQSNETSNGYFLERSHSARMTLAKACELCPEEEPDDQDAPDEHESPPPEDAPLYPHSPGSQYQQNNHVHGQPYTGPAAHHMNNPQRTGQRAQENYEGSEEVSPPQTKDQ
Procedure, shortened: as §1

UniProt O00487 = molecular target: UniProt O00487
Sequence of UniProt O00487 (O00487 whole entry): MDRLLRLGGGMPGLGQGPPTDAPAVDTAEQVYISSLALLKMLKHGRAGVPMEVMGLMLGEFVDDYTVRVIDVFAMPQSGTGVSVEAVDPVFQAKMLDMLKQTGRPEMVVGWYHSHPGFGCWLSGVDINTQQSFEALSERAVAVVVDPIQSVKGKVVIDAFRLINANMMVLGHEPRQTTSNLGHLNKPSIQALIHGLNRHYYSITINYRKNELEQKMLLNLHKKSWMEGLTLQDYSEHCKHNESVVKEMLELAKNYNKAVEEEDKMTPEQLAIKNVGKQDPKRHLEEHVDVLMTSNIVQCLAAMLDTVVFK
Procedure, shortened: as §1

Measured: log2 ratio of Biotin-Ahx-Ub-VS probe labelling

CC(NC(=O)CCl)c1csc(-c2ccccc2)n1.Cl (stereo not given)
inactive: USP42 -0.201 | USP46 -0.41 | USP47 0.0356 | USP48 -0.587 | USP5 -0.0456 | USP54 0.348 | USP7 -0.457 | USP8 -0.318 | USP9X -0.619 | UniProt O00487 -0.213

Reference: the supplement of paper PMC11732987, “Enantioselective OTUD7B fragment discovery through chemoproteomics screening and high-throughput optimisation” (Communications Chemistry, 2025)
